Bioassay records (PubChem)
The entries come from a sample that favours hits as a whole.
LDHA block = qHTS assay for inhibitors of human lactate dehydrogenase; L-lactate dehydrogenase A chain (Homo sapiens), P00338; purified LDHA, NADH/diaphorase-resazurin fluorescence; hits give low values; activity change, % (values are at about 110 or 230 µM); actives 0.15% (n = 480,000); in the data active = activity change below about -30%; inconclusive = mostly about -25% to -30%
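LDH5 2 nM; NADH 0.06 mM, pyruvate 0.2 mM; 200 mM Tris pH 7.4, EDTA, Tween-20; 5 min RT. Detection: diaphorase 0.133 mg/mL + resazurin 37 µM, fluorescence ex540/em590 at 0 and 20 min; normalized to enzyme-free and DMSO wells.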
ASM inhibitor = Inhibitors of Secretory Acid Sphingomyelinase (S-ASM): qHTS. placental ASM, HMU-PC fluorogenic substrate, 60 min. Potency, µM (top dose mostly 57.5 µM), hits mostly inhibitors. actives 0.006% (n = 340,000)
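Human placenta-derived ASM enzyme was preincubated with compound for 10 minutes at room temperature, then given fluorogenic substrate HMU-PC0 (9 uM final) for 60 minutes at 37 °C; a pH 10 stop preceded fluorescence reading at Ex 386/Em 447 nm.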
Mito fusion yeast = qHTS Assay for Small Molecule Inhibitors of Mitochondrial Division or Activators of Mitochondrial Fusion; S. cerevisiae fusion-defective mutant growth rescue, CellTiterGlo 48 h; Potency, µM (top dose mostly 46.1 µM), usual class: activators; actives 0.23% (n = 320,000); also: nearly all actives have a fitted effect of over 45% in size
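Read-out: ATP-based luminescence (CellTiterGlo, 10 min ambient) reporting growth of fusion-defective ts yeast after 48 hours at 37C on glycerol/ethanol YPEG medium in the presence of compound.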
ClpP mod = qHTS Assay for Activators of ClpP; ATP-dependent Clp protease proteolytic subunit (Bacillus subtilis (strain 168)), P80244; actives 1.9% (n = 340,000); AID 651965, 2013; purified B. subtilis ClpP, FRET peptide cleavage, 20 min; Potency, µM (top dose mostly 57.5 µM); active = well fitted falling curve with a large enough effect; inconclusive = small, poorly fitted or top-dose-only effect; inactive = no such curve, though single readings can be large or run the other way; also: the source files actives as falling curves though it sought activators and does not explain the sign; nearly all actives have a fitted effect of over 65% in size
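FRET quenching reversal measured ClpP activation: 10 microg/mL B. subtilis ClpP at pH 8 with the FRET-FV decapeptide, read at 430 nm after 320 nm excitation. The 20-min minus 0-min signal was scaled between DMSO/no-enzyme wells and ADEP (5.8 microM final).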
RGS4 inhibitor = Inhibitors of Regulator of G Protein Signaling (RGS) 4: qHTS; Regulator of G-protein signaling 4 (Homo sapiens), P49798; Transcreener GDP fluorescence polarization, RGS4-accelerated GTP hydrolysis; Potency, µM (highest dose often 114 µM), hits mostly inhibitors; actives 0.039% (n = 390,000); also: nearly all actives have a fitted effect of over 75% in size
Target sequence (P49798 whole entry, looked up): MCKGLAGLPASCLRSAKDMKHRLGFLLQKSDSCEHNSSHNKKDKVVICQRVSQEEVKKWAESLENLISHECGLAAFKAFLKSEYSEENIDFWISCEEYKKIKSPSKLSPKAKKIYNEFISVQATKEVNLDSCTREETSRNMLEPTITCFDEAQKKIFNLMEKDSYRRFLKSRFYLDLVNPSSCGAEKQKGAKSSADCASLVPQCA
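MLSMR compounds (23 nl, pin-transferred) preincubated 10 min at room temperature with a 500nM (2x) first reagent, then RGS4 at 900nM (2x) plus Transcreener GDP mix added; fluorescence polarization (620/688 nm) read before and after 90 min at 30 °C.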
IDH1 R132H inh = qHTS for Inhibitors of mutant isocitrate dehydrogenase 1 (IDH1): qHTS; Potency, µM (highest dose often 76.6 µM), usual class: inhibitors; actives 0.093% (n = 390,000); IDH1-R132H enzyme, NADPH consumption, diaphorase/resazurin fluorescence; Isocitrate dehydrogenase [NADP] cytoplasmic (Homo sapiens), O75874; also: nearly all actives have a fitted effect of over 65% in size
Target sequence (O75874 whole entry R132H, stated change not applied): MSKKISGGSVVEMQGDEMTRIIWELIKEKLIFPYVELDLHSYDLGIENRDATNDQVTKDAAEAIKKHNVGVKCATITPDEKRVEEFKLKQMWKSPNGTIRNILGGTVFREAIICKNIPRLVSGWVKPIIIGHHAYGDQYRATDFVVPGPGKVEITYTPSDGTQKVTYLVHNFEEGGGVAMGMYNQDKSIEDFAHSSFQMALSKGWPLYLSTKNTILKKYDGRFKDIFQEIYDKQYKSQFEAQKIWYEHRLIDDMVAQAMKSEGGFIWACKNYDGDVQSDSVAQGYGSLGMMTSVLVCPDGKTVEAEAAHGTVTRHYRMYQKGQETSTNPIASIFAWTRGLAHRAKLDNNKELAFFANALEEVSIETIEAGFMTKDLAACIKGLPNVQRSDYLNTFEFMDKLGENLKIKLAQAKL
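IDH1-R132H (0.5 ug/mL) preincubated 30 min with compound, then NADPH (0.016 mM) and alpha-KG (2 mM) added; 80 min at RT, pH 7.5. Remaining NADPH coupled via diaphorase/resazurin to fluorescence (540/590 nm); concentration-response curves normalized to no-enzyme control.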
Numbers stand for hits; . = inactive; ? = inconclusive; / = not tested or not shown; ! = not active in a repeat; [ ] = remark or other dose. Unless noted, calls follow the shape of the dose curve; as a rule, active = well fitted curve in the direction sought with a large enough effect; inconclusive = small, poorly fitted or top-dose-only effect, or another doubt; inactive = no such curve, though single readings can be large; an effect the other way counts as inactive or inconclusive.

SMILES	LDHA block	ASM inhibitor	Mito fusion yeast	ClpP mod	RGS4 inhibitor	IDH1 R132H inh
CN1CCN(CCCNCc2cn(CCC#N)c3ccccc23)CC1	-40.2	.	.	/	.	.
COC(=O)COc1ccc2c(C)c(-c3ccc(OC)cc3)c(=O)oc2c1	.	/	/	/	/	/
CC(N(C)C(=O)Cc1cccc(F)c1)C(C)(C)C (stereo not given)	.	/	/	/	/	/
CCC(=O)N(C)C[C@@H]1Oc2ncc(Br)cc2C(=O)N([C@@H](C)CO)C[C@H]1C	.	/	/	.	/	.
CCCCn1c(=O)[nH]c(=O)c2c1nc(-c1ccc(OC)cc1)n2C	.	/	/	/	/	/
Cc1cccc(N=c2oc3cc(O)ccc3cc2C(N)=O)c1	.	.	.	28.2µM	.[11.4 µM]	.
COc1ccc(CN(C)CCc2ccccn2)cc1OC	.	.	.	.	.	.
Cc1ncc(-c2ccc(C)c(S(=O)(=O)N3CCN(c4cccc(C(F)(F)F)c4)CC3)c2)o1	.	/	/	/	/	/
COc1ccc(C(=O)Nc2ccc(S(=O)(=O)NCC3CCCO3)cc2)cc1 (stereo not given)	.	/	/	/	/	/
Cc1cc(NC(=O)c2cc(-c3ccccn3)nc3ccccc23)no1	.	.	.	.	.	.
CCOC(=O)c1c(C)[nH]c(C)c1C(=O)COC(=O)/C=C/c1cccc(F)c1	.	.	.	.	.	.
ClC(Cl)c1nnc(-c2ccccc2)c(-c2c[nH]c3ccccc23)n1	.	.	.	25µM	.	.
Cc1nn2c(N3CCN(c4ccccn4)CC3)cc(C(C)C)nc2c1-c1ccccc1	.	.	.	28µM	.	.
CCOc1ccc(-c2nonc2NC(=O)c2oc3ccc(F)cc3c2C)cc1OCC	.	/	/	/	/	/
CC1(C)Cc2cccc(OCC(=O)N3CCN(S(=O)(=O)c4ccc(F)cc4)CC3)c2O1	.	.	.	.	.	.
O=C(CSc1nnc2ccc(-c3ccccn3)nn12)Nc1ccccc1	.	.	.	.	.	.
COc1ccc(OC)c(CCNC(=O)CCc2cn(C)c3ccccc23)c1	.	.	.	/	.	.
C[C@@](Cc1ccc(O)c(O)c1)(NN)C(=O)O	.	.	.	.	.	.
C=CCn1c(COc2cccc3ccc(C)nc23)nnc1SCC(=O)O	.	.	.	35µM	.	.
CCOCCCNC(=O)/C=C/c1ccc(C)cc1	.	/	/	/	/	/
COc1ccc(S(=O)(=O)NNC(=O)c2cc3c4ccccc4n(C)c3s2)cc1	.	.	.	35µM	.	.
Cc1ccc(S(=O)(=O)Nc2cc3c(cc2SC2CCCCC2)n(C)c(=O)n3C)cc1	.	/	/	/	/	/
N#Cc1c(N)c(C#N)c(-c2ccc3c(c2)OCO3)c2c1CCCC2	.	.	.	32µM	.	.
OCCOCCNc1ncnc2c1cnn2-c1ccc(Cl)cc1	.	.	.	31.6µM	.	.
CCOc1ccc(-c2nc(C#N)c(N3CCC(C)CC3)o2)cc1	.	/	/	/	/	/
SMILES	LDHA block	ASM inhibitor	Mito fusion yeast	ClpP mod	RGS4 inhibitor	IDH1 R132H inh
CC(C)NC(=O)c1ccccc1NS(=O)(=O)c1ccc(Br)s1	.	.	.	.	.	.
COc1ccccc1-c1coc2cc(OCC(=O)OCCC(C)C)ccc2c1=O	.	/	/	/	/	/
CC(C)CC(=O)Nc1ccc(-c2cc3cc(F)ccc3[nH]2)cc1	.	/	/	/	/	/
N#Cc1c(-c2ccccc2)cc(-c2ccccc2)nc1SCC(O)CS(=O)(=O)Cc1ccc(Cl)cc1 (stereo not given)	.	/	/	10µM	?	.
CCCC(=O)Nc1ccc(-c2nc3cc(C)ccc3o2)cc1	.	.	.	40µM	?	.
CCn1c(CC(=O)Nc2ccccc2C)nnc1SCC(=O)Nc1ccc2ccccc2c1	.	/	/	/	/	/
Cc1ccc(-n2ccc(=O)c(C(=O)Nc3ccc(S(=O)(=O)Nc4onc(C)c4C)cc3)n2)cc1	-62	.	.	.	.	.
CCOc1ccc2c(c1)C(C)=CC(C)(C)N2	.	.	.	.	.	.
O=c1ccc(/C=C/c2ccccc2)nn1Cc1ccc(Cl)cc1Cl	.	.	.	28µM	.	.
COc1ccc2oc3cc(C)[n+]([O-])c(-c4ccc(Cl)cc4)c3c2c1	.	.	22.4µM	.	.	.
Cc1oc(-c2ccc(F)cc2)nc1CN1CCCC(C(=O)N2CCOCC2)C1 (stereo not given)	.	.	.	.	.	.
CCCCCOC(=O)Cc1c(O)c2ccccc2[nH]c1=O	.	.	.	16µM	.	.
CCCCn1nc(C(=O)Nc2ccc(OC(F)F)c(Cl)c2)c2ccccc2c1=O	.	/	/	/	/	/
CC(C)Sc1nc2c(c(=O)[nH]c(=O)n2C)n1Cc1ccc(Cl)cc1	.	.	.	.	.	.
CC1=CC(C)(C)Nc2ccc(OC(=O)CN3C(=O)c4cccc5cccc(c45)C3=O)cc21	.	.	.	.	.	.
COc1cc(OC)c(C(=O)Nc2cccc(C(C)=O)c2)cc1OC	.	.	.	16µM	?	.
COc1ccc(-c2nn(-c3ccccc3)cc2C(=O)Nc2ccc(C(=O)O)cc2)cc1OC	.	.	.	/	.	.
Cc1nc2sccn2c(=O)c1CCN1CCC(=C(c2ccccc2)c2ccc(F)cc2)CC1	/	/	18.4µM!	/	?	/
O=C(NC1CCN(Cc2ccccc2)CC1)c1ccccc1	.	.	.	.	.	.
Cc1nn2c(c1-c1ccccc1)NC1=C(C(=O)CCC1)C2c1ccccc1 (stereo not given)	.	.	.	8.9µM	.	.
Cc1ccc(-c2cc(C(=O)Nc3cc(C)on3)c3ccccc3n2)cc1	.	.	.	35µM	.	.
O=C(CN1C(=O)NC2(CCCC2)C1=O)NCCN1C(=O)S/C(=C\c2ccccc2F)C1=O	.	.	.	32µM	.	.
Cc1c(NC(=O)CCSc2nc3c(=O)n(C)c(=O)n(C)c3n2C)cccc1C(F)(F)F	.	/	/	/	/	/
COc1ccc2[nH]c(=O)c(CN(CCCN3CCOCC3)C(=O)NCc3ccccc3)cc2c1	.	.	.	15.8µM	.	.
CC(=O)N(C)C[C@@H]1Oc2ncc(Br)cc2C(=O)N([C@H](C)CO)C[C@@H]1C	-34	/	/	.	/	.
SMILES	LDHA block	ASM inhibitor	Mito fusion yeast	ClpP mod	RGS4 inhibitor	IDH1 R132H inh
CC1(C)CC(=O)c2cc(OCC(=O)O)ccc2O1	.	.	.	25µM	.	.
O=C1NC(c2ccccc2)N=C2Oc3ccccc3C=C12 (stereo not given)	.	.	/	11.2µM	.	.
COc1ccc(-c2nc(C#N)c(NCCc3ccccc3)o2)cc1OC	.	.	.	6.3µM	.	.
CCCCCCn1c(SCC(N)=O)nc2c1c(=O)[nH]c(=O)n2C	.	/	/	/	/	/
O=C(NN1C(=O)NC2(CCCCC2)C1=O)c1ccc(-c2ccc(Cl)cc2)o1	.	.	.	6.3µM	.	.
CCC(c1nnnn1CCOC)N(Cc1cc2c(C)cc(C)cc2[nH]c1=O)CC1CCCO1 (stereo not given)	.	.	.	28µM	.	.
